Reference: PubChem BioAssay (NCI)
Compounds without any hit were thinned out: in the full panel of roughly 83,000, 20% have a hit.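 Results are percent growth after 48 hours of single-concentration exposure. 100 means growth as in untreated cells, lower positive values show inhibition; negative values down to -100 show cell death.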 Calls of active or inactive are those of the source. Rule for the calls: active = growth percent below 10; inactive = the rest.

System: T-47D breast
Test: NCI-60 one-dose screen, 48 h (100 = growth as untreated, 0 = no growth, -100 = all killed)
Conditions: 10 µM unless noted

Compound	growth
CC(=O)NC(C)(C)C(=O)N1CCC[C@H]1C(=O)NC(C)(C)C(=O)N[C@@H](C)C(=O)NC(C)(C)C(=O)NC(C)(C)C(=O)N[C@@H](CCC(N)=O)C(=O)NC(C)(C)C(=O)N[C@H](C(=O)NC(C)(C)C(=O)NCC(=O)N[C@@H](CC(C)C)C(=O)NC(C)(C)C(=O)N1CCC[C@H]1C(=O)N[C@H](C(=O)NC(C)(C)C(=O)NC(C)(C)C(=O)N[C@@H](CCC(N)=O)C(=O)N[C@@H](CCC(N)=O)C(=O)N[C@H](CO)Cc1ccccc1)C(C)C)C(C)C	10% [4.25 µM] (inactive)
NC(=S)N/N=C(/C=C/c1cn(-c2ccccc2)nc1-c1ccc(Cl)cc1)c1cc2ccccc2oc1=O	38.7% (inactive)
Cc1ccc(/C=C/c2nn3c(-c4ccco4)nnc3s2)cc1	92.9% (inactive)
COCCOc1ccc(-c2csc(NC(C)=O)n2)cc1NS(=O)(=O)c1cccc2c(N(C)C)cccc12	67.7% (inactive)
COc1cc2cc(Oc3ccc(NC(=O)c4cccc(C(F)(F)F)c4)cc3)c(C)nc2cc1OCCN(C)C	91.2% (inactive)
C=C(C)[C@@H]1CC[C@]2(COS(C)(=O)=O)CC[C@]3(C)[C@H](CC[C@@H]4[C@@]5(C)CCCNC(C)(C)[C@@H]5CC[C@]43C)[C@@H]12	77.5% (inactive)
NC(=O)C(=Cc1ccc(Cl)cc1)C(N)=O	45.2% (inactive)
CCc1ccc(NC(=O)N[C@@H](Cc2cccc(F)c2)C(=O)N[C@@H]2C(=O)N3CCC[C@H]3C(=O)N3CCCC[C@H]3C(=O)N[C@@H](C)C(=O)N3C[C@H](C)C[C@H]3C(=O)O[C@H]2C)c(F)c1	29.6% (inactive)
O=C1c2cc(Br)ccc2-n2c1nc1cc(Br)ccc1c2=O	79.7% (inactive)
C/C=C/[C@@H]1C=C[C@@H]2C[C@H](C)CC[C@H]2[C@]1(C)/C(O)=C1/C(=O)[C@H](CO)N(C)C1=O	74.7% (inactive)
CCOC(=O)c1ccc(N/C=C/C(=O)c2ccccc2)cc1	84.6% (inactive)
CC(=O)C1=NN(c2ccc(Cl)cc2)C(=O)CN1C	96.6% (inactive)
CCn1c2ccc(/C=N/OCCCN(C)C)cc2c2cc(/C=N/OCCCN(C)C)ccc21	105% (inactive)
Cc1ccc(C2CC(c3ccc(Nc4nc(NCCO)nc(Nc5ccc(Cl)cc5)n4)cc3)=Nc3c(N)nc(N)nc3N2)cc1 (centres undefined)	60.1% (inactive)
Cn1ccnc1C(=O)/C=C/c1ccc(C(=O)Nc2ccc(NC(=O)CCNC(=O)c3csc(Br)n3)cc2)cc1	58.9% (inactive)
COc1cc(/C=N/n2cnc3oc(-c4ccccc4)cc3c2=N)cc(CN2CCCC2)c1O	93.3% (inactive)
Cn1cc(-c2nn3c(=O)cc(-c4ccccc4)nc3s2)c2cc(F)ccc21	64.2% (inactive)
CCNC(=NCCCN(C)C)N/C(N)=N/c1nc2ccccc2s1	94.7% (inactive)
CS(=O)(=O)c1ccc2c(c1)c1c(n2S(=O)(=O)c2ccc(Cl)cc2)CCCC1	23% (inactive)
O=C(CSc1nnc(-c2ccc(Cl)cc2)n1-c1ccccc1)Nc1ccc(F)cc1	80.4% (inactive)

Compound	growth
O=[N+]([O-])c1ccc(-c2nnc(SCc3ccc(O)c4ncccc34)n2-c2ccccc2)cc1	24.1% (inactive)
COc1cc2c3c(n(CCCN4CCC[C@H]4C(N)=O)c(=O)c2cc1OC)-c1cc2c(cc1C3=O)OCO2	-11.4% (active)
O=C1[C@@H]2Cc3c([nH]c4ccccc34)[C@H](c3c(Cl)cccc3Cl)N2C(=O)CN1C1CCN(Cc2ccccc2)CC1	76.8% (inactive)
COc1ccc(C(=O)c2c(N)c(C#N)cn2-c2cccc(OC)c2)cc1	16% (inactive)
Nc1ccc(-c2nnc(SCc3ccc(O)c4ncccc34)o2)cc1	-19.7% (active)
C/C(=N/Nc1nc(N/N=C(/C)c2ccc([N+](=O)[O-])cc2)nc(N2CCOCC2)n1)c1ccc([N+](=O)[O-])cc1	54.9% (inactive)
O=C1c2c(O)cc(O)cc2O[C@@H](c2ccc(O)cc2)[C@@H]1c1c(O)cc(O)c2c(=O)cc(-c3ccc(O)c(O)c3)oc12	105% (inactive)
COc1ccc2c(c1)oc1c3[nH]c4ccccc4c3c3c(c21)C(=O)N(O)C3=O	10.8% (inactive)
COc1cc2c3c(n(CCCNC4CCCCC4)c(=O)c2cc1OC)-c1cc2c(cc1C3=O)OCO2	91.5% (inactive)
C=CCn1c(SCC(=O)Nc2cccc(C(=O)/C=C/c3cc(OC)c(OC)c(OC)c3)c2)nc2ccccc2c1=O	66.4% (inactive)
O=C1c2c(c3c4cc(O)ccc4oc3c3[nH]c4ccccc4c23)C(=O)N1O	-17% (active)
COC(=O)c1nc(-c2ccc(C)cc2)oc1S(=O)(=O)N1CCN(c2oc(-c3ccccc3)nc2C#N)CC1	111% (inactive)
COc1ccc(-c2nnc(SCc3ccc(O)c4ncccc34)n2-c2ccccc2)cc1	18.9% (inactive)
Oc1ccccc1/C=N/Nc1nc(N/N=C/c2ccccc2O)nc(N2CCOCC2)n1	46.1% (inactive)
NS(=O)(=O)c1ccc(-n2cc(CC=O)nn2)cc1	102% (inactive)
O=C(Cn1cc(CN2C(=O)c3ccc([N+](=O)[O-])cc3C2=O)nn1)Nc1ccc(F)cc1Cl	95.4% (inactive)
C/C=C/C=C1\C[C@H]2CO[C@H](O2)C1=O	98.4% (inactive)
O=C(COc1ccc(/C=C2\SC(=O)NC2=O)cc1)Nc1ccc(C(=O)/C=C/c2cc3ccccc3nc2Cl)cc1	54.7% (inactive)
O=c1oc2ccc(-c3ccc(F)cc3F)cc2c(=O)n1-c1ccc(F)c(F)c1	9.12% (active)
